In the library only some 1.9% were active in any assay of this set; here they are far more common.
SKBR3 24h inh: SK-BR-3 proliferation inhibitors, primary screen, cell-based, human, 24 h. SK-BR-3 viability, CellTiter-Glo ATP luminescence; hits give low values. viability, % at 10 µM. actives 0.47% (n = 41,000). AID 847, 2007;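 active = viability at or below the median of all test compounds minus 3 SD, in both replicates if run twice, cut at about 45% in these data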;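 note: 100% = median untreated cell wells and 0% = median positive control drug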
Her2 expr inh: inhibitors of Her2 protein expression, primary screen, SKBR-3 cells, AlphaScreen, 66K library; Receptor tyrosine-protein kinase erbB-2 (Homo sapiens), P04626; SKBR-3 HER2 protein level, 18-24 h; hits give low values; HER2 level % of control, % at 10 µM; actives 0.69% (n = 65,000);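 active = HER2 level under 5% of the carrier-only control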;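 note: 100% = DMSO carrier and 0% = 500 nM PU-H71 HSP90 inhibitor; lower value means stronger loss of Her2 protein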
Jurkat viability: cytotoxicity toward Jurkat T cells, primary screen, cytotoxicity control, cell-based, Jurkat E6.1, 60K MLSMR library; actives 1.2% (n = 56,000); Jurkat E6.1 viability, ATP luminescence, 48 h; inhibition, % at 4 µM; AID 463, 2006;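 active = inhibition above the mean inhibition of all tested compounds plus 3 SD, cut at about 28% in these data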
* = called active by the depositor.

Screening c1ccc(-n2ncc3c(NCCCN4CCOCC4)ncnc32)cc1 returned SKBR3 24h inh 91.2, Her2 expr inh 94.1 and Jurkat viability 0.2.
Screening O=C(CC(C(=O)N1CCc2ccccc21)n1ccnc1)N1CCc2ccccc2C1 (stereo unspecified) returned Her2 expr inh 114.8 and Jurkat viability 0.3.
For Cc1ccccc1CS(=O)(=O)Cc1ccc(C(=O)NCc2cccnc2)o1 the results were SKBR3 24h inh 85.1, Her2 expr inh 99.2 and Jurkat viability -1.1.
NC(=O)CSc1nnc2n(-c3ccccc3)c(=O)c3c4c(sc3n12)CCCCC4 was read as SKBR3 24h inh 32.3* and Her2 expr inh 10.6.
For COc1ccc2c(=O)c3c(=O)n(Cc4ccco4)c(C(C)C)nc3oc2c1 the results were SKBR3 24h inh 96.3, Her2 expr inh 83.2 and Jurkat viability 3.1.
For Oc1c(C=Nc2cccnc2)sc2ccccc12 the results were SKBR3 24h inh 91.0 and Her2 expr inh 73.4.
CCOC(=O)c1[nH]c(C)c(C(=O)Nc2ccccc2F)c1C was read as Her2 expr inh 73.3 and Jurkat viability 88.6*.
`Cc1nnc(NC(=O)c2ccc(S(=O)(=O)N3CCCCCC3)cc2)o1` gave SKBR3 24h inh 88.6, Her2 expr inh 76.0 and Jurkat viability 9.3.
Screening CCC(c1nnnn1C1CCCCC1)N(Cc1ccco1)Cc1cc2ccc(OC)cc2[nH]c1=O (stereo unspecified) returned SKBR3 24h inh 96.0, Her2 expr inh 23.9 and Jurkat viability -3.0.
`c1ccc(CNc2ncnc3ccccc23)cc1` gave SKBR3 24h inh 127.6, Her2 expr inh 103.6 and Jurkat viability 69.2*.
For Cc1cc(NO)nc(-c2ccc(Br)cc2)n1 the results were Her2 expr inh 97.2 and Jurkat viability 33.9*.
`CCOC(=O)c1ccc(NC(=O)c2ccc(CN3CCOCC3)cc2)cc1` gave Her2 expr inh 105.5 and Jurkat viability 52.8*.
For c1coc(CNc2ncnc3nc[nH]c23)c1 the results were Her2 expr inh 118.0 and Jurkat viability 0.3.
For CSCc1nnc(NC(=O)c2ccc(S(=O)(=O)N(CC(C)C)CC(C)C)cc2)o1 the results were SKBR3 24h inh 106.4, Her2 expr inh 80.2 and Jurkat viability 87.6*.
Screening CCc1nnc(SCc2cn3c(C)cc(C)nc3n2)n1N returned Her2 expr inh 96.9 and Jurkat viability -0.4.
CCCCNc1ncnc2c1cnn2-c1ccccc1 was read as SKBR3 24h inh 100.0, Her2 expr inh 56.5 and Jurkat viability 90.2*.
`COc1ccc(OC)c(S(=O)(=O)Nc2ccc(CC(=O)O)cc2)c1` gave SKBR3 24h inh 89.1, Her2 expr inh 91.0 and Jurkat viability -1.1.
`COc1ccc(C(=O)/C=C/Nc2cc(C)on2)cc1` gave SKBR3 24h inh 102.3 and Her2 expr inh 96.2.
`COC(=O)CSc1cc(SCC(=O)OC)c(C#N)c(SCC(=O)OC)c1` gave SKBR3 24h inh 48.1, Her2 expr inh 2.9* and Jurkat viability 3.4.
`Cn1nnnc1Sc1nc(-c2cccnc2)nc2ccccc12` gave Her2 expr inh -12.7* and Jurkat viability -7.0.
For CCOC(=O)N1CCN(Cc2nc3c(c(=O)[nH]c(=O)n3C)n2Cc2cc(C)ccc2C)CC1 the results were Her2 expr inh 103.1 and Jurkat viability -5.0.
O=C(c1ccco1)N1CCN(/C(=N/S(=O)(=O)c2cccs2)c2ccccc2Cl)CC1 was read as Her2 expr inh 124.3 and Jurkat viability -5.2.
Screening COc1ccccc1N(CC(=O)Nc1cc(C)on1)S(=O)(=O)c1cccs1 returned Her2 expr inh 80.3 and Jurkat viability -7.0.
For CCC(=NC(C)c1ccccc1)c1c(O)n(C)c(=O)n(C)c1=O (stereo unspecified) the results were SKBR3 24h inh 102.0, Her2 expr inh 94.1 and Jurkat viability 53.9*.
Screening COc1cccc(NC(=O)CCSc2nnc3scc(-c4ccccc4)n23)c1 returned Her2 expr inh 63.7.
O=C(NC(=O)c1ccc(Cl)cc1)Nc1cc(N2CCCCC2)ncn1 was read as SKBR3 24h inh 95.3, Her2 expr inh 85.7 and Jurkat viability 1.9.
For Cc1cccc(OCC(=O)Nc2cc(C)c(C)cc2O)c1 the results were SKBR3 24h inh 83.8, Her2 expr inh 78.0 and Jurkat viability 1.2.
CCN(CC)c1ccc(NC(=O)c2ccco2)cc1 was read as SKBR3 24h inh 90.9, Her2 expr inh 112.2 and Jurkat viability -2.1.
COc1ccc(S(=O)(=O)n2nc(-c3cc(OC)c(OC)c(OC)c3)cc2N)cc1OC was read as Her2 expr inh 93.2 and Jurkat viability 5.1.
Screening Cc1sc2ncnc(Sc3nnc4sc5ccccc5n34)c2c1C returned SKBR3 24h inh 110.0.
COc1ccccc1-c1nc(C#N)c(NCc2ccc(F)cc2)o1 was read as SKBR3 24h inh 96.3, Her2 expr inh 116.0 and Jurkat viability -5.3.
